Results from PubChem BioAssay AID1159580 (chemical genetic matrix, 2015).
The whole screen tested about 5,500 compounds, of which about 2,000 (36%) were called active. About 18% were inconclusive and are not listed. Rule as the data show it: active = normalized growth mostly below about 0.91 (no sharp cut-off); inconclusive = no clear call, values can overlap the other calls; inactive = mostly above about 0.92. This is one part of the list.

Assay: chemical genetic growth profiling, strain panel (AID 1159580);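 also: tested at 20 µM; growth read once vehicle control cultures reached saturation at 30 °C; 1 = growth at the plate median or of vehicle wells; lower values mean less growth of the strain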
Conditions: growth OD

Measured: normalized growth

Cn1c(=O)c2c(ncn2CCO)n(C)c1=O
inactive: S. cerevisiae deletion strains, locus YJR075W, strain HOC1, active compounds read low 1 | S. cerevisiae deletion strains, locus YKL009W, strain mrt4, active compounds read low 0.99 | S. cerevisiae deletion strains, locus YKL068W, active compounds read low 0.991 | S. cerevisiae deletion strains, locus YKL085W, strain MDH1 (second series), active compounds read low 0.993 | S. cerevisiae deletion strains, locus YKL085W, strain MDH1, active compounds read low 0.993 | S. cerevisiae deletion strains, locus YKL160W, strain elf1, active compounds read low 1.02 | S. cerevisiae deletion strains, locus YKL190W, strain CNB1, active compounds read low 1 | S. cerevisiae deletion strains, locus YKR001C, strain vps1, active compounds read low 0.997 | S. cerevisiae deletion strains, locus YKR026C, strain gcn3, active compounds read low 1.02 | S. cerevisiae deletion strains, locus YKR091W, strain srl3, active compounds read low 1.02 | S. cerevisiae deletion strains, locus YLL001W, strain dnm1, active compounds read low 0.993 | S. cerevisiae deletion strains, locus YLL026W, active compounds read low 1.02 | S. cerevisiae deletion strains, locus YLL041C, strain sdh2, active compounds read low 1.02 | S. cerevisiae deletion strains, locus YLR027C, strain aat2, active compounds read low 1.01 | S. cerevisiae deletion strains, locus YLR039C, strain RIC1, active compounds read low 1.02 | S. cerevisiae deletion strains, locus YLR058C, strain SHM2, active compounds read low 1.01 | S. cerevisiae deletion strains, locus YLR102C, strain apc9, active compounds read low 0.997 | S. cerevisiae deletion strains, locus YLR113W, strain HOG1, active compounds read low 0.988 | S. cerevisiae deletion strains, locus YLR221C, strain rsa3, active compounds read low 1.01 | S. cerevisiae deletion strains, locus YLR258W, strain gsy2, active compounds read low 1.02 | S. cerevisiae deletion strains, locus YLR262C, strain YPT6 (second series), active compounds read low 1.08 | S. cerevisiae deletion strains, locus YLR262C, strain YPT6, active compounds read low 1.01 | S. cerevisiae deletion strains, locus YLR268W, strain sec22, active compounds read low 1.06 | S. cerevisiae deletion strains, locus YLR320W, strain mms22, active compounds read low 1.03 | S. cerevisiae deletion strains, locus YLR330W, strain CHS5, active compounds read low 1 | S. cerevisiae deletion strains, locus YLR342W, strain FKS1 (second series), active compounds read low 0.981 | S. cerevisiae deletion strains, locus YLR342W, strain FKS1, active compounds read low 1.02 | S. cerevisiae deletion strains, locus YLR357W, strain rsc2, active compounds read low 1 | S. cerevisiae deletion strains, locus YLR370C, strain arc18, active compounds read low 1.02 | S. cerevisiae deletion strains, locus YLR371W, strain rom2, active compounds read low 1.01 | S. cerevisiae deletion strains, locus YLR384C, strain iki3, active compounds read low 1.01 | S. cerevisiae deletion strains, locus YLR418C, strain cdc73, active compounds read low 0.985 | S. cerevisiae deletion strains, locus YML016C, strain PPZ1, active compounds read low 1 | S. cerevisiae deletion strains, locus YML032C, strain rad52, active compounds read low 1.03 | S. cerevisiae deletion strains, locus YML120C, strain ndi1, active compounds read low 0.986 | S. cerevisiae deletion strains, locus YML124C, strain tub3, active compounds read low 1 | S. cerevisiae deletion strains, locus YMR058W, strain fet3, active compounds read low 1.02 | S. cerevisiae deletion strains, locus YMR078C, strain ctf18, active compounds read low 0.998 | S. cerevisiae deletion strains, locus YMR125W, strain sto1, active compounds read low 1.02 | S. cerevisiae deletion strains, locus YMR129W, active compounds read low 1.02 | S. cerevisiae deletion strains, locus YMR205C, strain PFK2, active compounds read low 1.02 | S. cerevisiae deletion strains, locus YMR223W, strain ubp8, active compounds read low 0.971 | S. cerevisiae deletion strains, locus YMR231W, strain pep5, active compounds read low 1 | S. cerevisiae deletion strains, locus YMR263W, strain SAP30, active compounds read low 1.02 | S. cerevisiae deletion strains, locus YMR307W, strain GAS1, active compounds read low 0.975 | S. cerevisiae deletion strains, locus YNL067W, strain RPL9B, active compounds read low 1.02 | S. cerevisiae deletion strains, locus YNL071W, strain lat1, active compounds read low 1.01 | S. cerevisiae deletion strains, locus YNL128W, strain TEP1, active compounds read low 1 | S. cerevisiae deletion strains, locus YNL153C, strain GIM3, active compounds read low 1.04 | S. cerevisiae deletion strains, locus YNL183C, strain NPR1, active compounds read low 0.897 | S. cerevisiae deletion strains, locus YNL209W, strain ssb2, active compounds read low 1.01 | S. cerevisiae deletion strains, locus YNL233W, strain BNI4, active compounds read low 1.03 | S. cerevisiae deletion strains, locus YNL248C, strain rpa49, active compounds read low 1.01 | S. cerevisiae deletion strains, locus YNL250W, strain rad50, active compounds read low 0.997 | S. cerevisiae deletion strains, locus YNL271C, strain bni1, active compounds read low 1.01 | S. cerevisiae deletion strains, locus YNL298W, strain CLA4, active compounds read low 1.01 | S. cerevisiae deletion strains, locus YNL307C, strain MCK1, active compounds read low 0.969 | S. cerevisiae deletion strains, locus YNL322C, strain KRE1 (second series), active compounds read low 1.05 | S. cerevisiae deletion strains, locus YNL322C, strain KRE1, active compounds read low 1 | S. cerevisiae deletion strains, locus YNR049C, strain mso1, active compounds read low 1.02 | S. cerevisiae deletion strains, locus YNR052C, strain pop2, active compounds read low 1.01 | S. cerevisiae deletion strains, locus YOL006C, strain TOP1, active compounds read low 0.99 | S. cerevisiae deletion strains, locus YOL012C, strain htz1 1.01 | S. cerevisiae deletion strains, locus YOL147C, strain pex11, active compounds read low 1.01 | S. cerevisiae deletion strains, locus YOR001W, strain rrp6, active compounds read low 1.02 | S. cerevisiae deletion strains, locus YOR061W, strain CKA2, active compounds read low 1.01 | S. cerevisiae deletion strains, locus YOR069W, strain VPS5, active compounds read low 1.01 | S. cerevisiae deletion strains, locus YOR070C, strain gyp1, active compounds read low 1.02 | S. cerevisiae deletion strains, locus YOR080W, strain dia2, active compounds read low 1.04 | S. cerevisiae deletion strains, locus YOR083W, strain WHI5, active compounds read low 1.02 | S. cerevisiae deletion strains, locus YOR106W, strain vam3, active compounds read low 1.03 | S. cerevisiae deletion strains, locus YOR136W, strain idh2, active compounds read low 0.993 | S. cerevisiae deletion strains, locus YOR144C, strain elg1, active compounds read low 0.997 | S. cerevisiae deletion strains, locus YOR184W, strain ser1, active compounds read low 0.956 | S. cerevisiae deletion strains, locus YOR231W, strain MKK1, active compounds read low 0.981 | S. cerevisiae deletion strains, locus YOR265W, strain rbl2, active compounds read low 1.01 | S. cerevisiae deletion strains, locus YOR270C, strain vph1, active compounds read low 1.05 | S. cerevisiae deletion strains, locus YOR290C, strain snf2, active compounds read low 1.03 | S. cerevisiae deletion strains, locus YOR316C, strain cot1, active compounds read low 1 | S. cerevisiae deletion strains, locus YPL051W, strain arl3, active compounds read low 1.01 | S. cerevisiae deletion strains, locus YPL055C, strain LGE1, active compounds read low 0.989 | S. cerevisiae deletion strains, locus YPL078C, strain atp4, active compounds read low 1.02 | S. cerevisiae deletion strains, locus YPL106C, strain sse1, active compounds read low 1.07 | S. cerevisiae deletion strains, locus YPL240C, strain hsp82, active compounds read low 0.985 | S. cerevisiae deletion strains, locus YPL241C, strain CIN2, active compounds read low 1.01 | S. cerevisiae deletion strains, locus YPL256C, strain CLN2, active compounds read low 0.974 | S. cerevisiae deletion strains, locus YPR119W, strain clb2, active compounds read low 1 | S. cerevisiae deletion strains, locus YPR141C, strain kar3, active compounds read low 0.996 | S. cerevisiae deletion strains, locus YPR163C, strain tif3, active compounds read low 1.02 | S. cerevisiae deletion strains, locus YPR167C, strain met16, active compounds read low 0.997 | S. cerevisiae deletion strains, strain wtn01, active compounds read low 1.03 | S. cerevisiae strains, strain wild type, active compounds read low 0.998
